{"source": "PubChem BioAssay AID447", "about": "(National Center for Advancing Translational Sciences (NCATS), 2006)", "note": "The campaign covered roughly 69,000 compounds. Fewer than 10 were called active. Another 100% or so got no clear call; they are omitted. How the calls were made is not given here. The list shows a part of the results."}
{"molecular_target": "UDP-N-acetylglucosamine--peptide N-acetylglucosaminyltransferase 110 kDa subunit (Homo sapiens) (UniProt O15294)", "sequence (O15294 whole entry, looked up)": "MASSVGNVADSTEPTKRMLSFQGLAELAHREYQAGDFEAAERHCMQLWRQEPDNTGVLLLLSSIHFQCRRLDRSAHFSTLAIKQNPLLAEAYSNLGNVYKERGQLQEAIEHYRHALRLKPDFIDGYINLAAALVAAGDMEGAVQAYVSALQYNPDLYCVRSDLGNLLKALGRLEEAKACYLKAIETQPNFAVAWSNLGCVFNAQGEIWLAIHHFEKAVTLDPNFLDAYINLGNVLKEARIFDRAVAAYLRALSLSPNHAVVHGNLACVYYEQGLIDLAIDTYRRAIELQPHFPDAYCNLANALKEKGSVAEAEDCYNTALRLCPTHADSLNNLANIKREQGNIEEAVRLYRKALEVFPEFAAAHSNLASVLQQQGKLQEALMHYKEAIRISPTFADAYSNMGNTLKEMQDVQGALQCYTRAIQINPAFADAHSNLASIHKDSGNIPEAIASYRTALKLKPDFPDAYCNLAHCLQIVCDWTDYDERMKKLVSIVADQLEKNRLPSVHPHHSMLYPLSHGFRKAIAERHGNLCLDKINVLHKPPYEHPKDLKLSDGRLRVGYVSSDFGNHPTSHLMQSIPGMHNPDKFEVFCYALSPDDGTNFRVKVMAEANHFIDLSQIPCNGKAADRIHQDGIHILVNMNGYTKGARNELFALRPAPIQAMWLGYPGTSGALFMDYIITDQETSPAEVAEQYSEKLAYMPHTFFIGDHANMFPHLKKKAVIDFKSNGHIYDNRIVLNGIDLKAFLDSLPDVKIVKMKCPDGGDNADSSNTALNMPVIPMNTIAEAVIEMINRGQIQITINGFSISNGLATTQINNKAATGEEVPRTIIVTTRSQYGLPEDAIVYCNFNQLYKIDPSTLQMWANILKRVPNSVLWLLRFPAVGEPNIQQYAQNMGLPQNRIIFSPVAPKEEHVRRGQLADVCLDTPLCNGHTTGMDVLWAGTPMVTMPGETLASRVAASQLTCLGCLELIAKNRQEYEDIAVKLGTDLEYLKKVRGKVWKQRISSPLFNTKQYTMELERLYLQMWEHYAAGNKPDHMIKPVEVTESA", "assay": "O-Glc NAc Transferase (sOGT)", "conditions": "sOGT fluorescence polarization UDP-GlcNAc probe displacement", "description": "NIH Molecular Libraries Screening Centers Network [MLSCN]\nNIH Chemical Genomics Center [NCGC]\nSuzanne Walker [Harvard Medical School]\nOGT is the sole enzyme that mediates the attachment of O-GlcNAc groups to serine and threonine residues in the nucleus and cytoplasm of eukaryotic cells, and no specific inhibitors are known. This type of glycosylation is involved in signal transduction and plays a key role in many essential cellular processes. High O-GlcNAc levels have been correlated to insulin resistance and type 2 diabetes. In addition to elucidating the role of O-GlcNAc in cellular processes, inhibitors of OGT might be useful in studying and perhaps treating type 2 diabetes. Since HTS-amenable direct assay for OGT activity is currently unavailable, a simpler substrate-displacement screen was performed. The signal measured is based on the change in fluorescence polarization of a fluorescein-labeled UDP-GlcNAc upon displacement from its complex with OGT. Recombinant truncated version of the enzyme, sOGT, as well as labeled probe, were made available by Suzanne Walker and Benjamin Gross, Harvard Medical School. […]\nThree uL of reagents were dispensed to 1536-well Greiner black plates. […] The plates were incubated for 15 min at room temperature, and then read on ViewLux (Perkin-Elmer) High-throughput CCD imager using fluorescein polarization filter set and 45 seconds exposure time. […]"}
{"compound": "O=C1CCCN1CC#CCN1CCCC1", "Potency": "29.9 µM (active)"}
